Reference: PubChem BioAssay AID1159580 (chemical genetic matrix, 2015)
Where “and” joins values, the source holds several entries; their conditions need not be identical. Equal values may be shown once. Screen size: about 5,500 compounds; about 2,000 (36%) were called active. Roughly 18% stayed inconclusive and do not appear here. No stated cut-off is given here; in the data, active means normalized growth mostly below about 0.91 (no sharp cut-off); inconclusive means no clear call, values can overlap the other calls; inactive means mostly above about 0.92. The list shows a part of the results.

Assay: chemical genetic growth profiling, strain panel (AID 1159580);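 further: tested at 20 µM; growth read once vehicle control cultures reached saturation at 30 °C; 1 = growth at the plate median or of vehicle wells; lower values mean less growth of the strain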
Details: S. cerevisiae deletion strains, growth OD

Measured: normalized growth

COc1ccc2c(c1OC)C(=O)O[C@@H]2[C@H]1c2cc3c(cc2CCN1C)OCO3
inactive: locus YAL013W, strain DEP1, hits give low values 1.03 | locus YAL021C, strain ccr4, hits give low values 1.01 | locus YAL026C, strain drs2, hits give low values 0.993 | locus YAL030W, strain snc1, hits give low values 0.991 | locus YBL061C, strain skt5, hits give low values 0.992 | locus YBR009C, strain hhf1, hits give low values 0.984 | locus YBR021W, strain FUR4, hits give low values 1.04 | locus YBR023C, strain chs3, hits give low values 0.987 | locus YBR171W, strain sec66, hits give low values 1 | locus YBR229C, strain ROT2, hits give low values 1.01 | locus YBR231C, strain swc5, hits give low values 0.989 | locus YBR279W, strain paf1, hits give low values 0.992 | locus YCL011C, strain gbp2, hits give low values 0.996 | locus YCL016C, strain dcc1, hits give low values 0.974 | locus YCL029C, strain bik1, hits give low values 1.02 | locus YCL061C, strain MRC1, hits give low values 0.995 | locus YCL069W, strain vba3, hits give low values 1 | locus YCR088W, strain abp1, hits give low values 0.997 | locus YDL005C, strain med2, hits give low values 0.997 | locus YDL035C, strain GPR1, hits give low values 1.03 | locus YDL040C, strain nat1, hits give low values 0.991 | locus YDL074C, strain BRE1, hits give low values 1.03 | locus YDL101C, strain DUN1, hits give low values 1.01 | locus YDL134C, strain PPH21, hits give low values 1.01 | locus YDL185W, strain tfp1, hits give low values 1.03 | locus YDL192W, strain arf1, hits give low values 1.02 | locus YDR001C, strain nth1, hits give low values 1 | locus YDR069C, strain doa4, hits give low values 0.981 | locus YDR101C, strain arx1, hits give low values 1.01 | locus YDR137W, strain rgp1, hits give low values 0.969 | locus YDR150W, strain NUM1, hits give low values 1.02 | locus YDR159W, strain sac3, hits give low values 0.991 | locus YDR162C, strain NBP2, hits give low values 1.02 | locus YDR195W, strain ref2 0.985 | locus YDR297W, strain sur2, hits give low values 0.985 | locus YDR318W, strain mcm21, hits give low values 1.03 | locus YDR334W, strain swr1, hits give low values 0.998 | locus YDR335W, strain msn5, hits give low values 0.989 | locus YDR388W, hits give low values 1.02 | locus YDR392W, strain spt3, hits give low values 0.929 | locus YDR502C, strain sam2, hits give low values 1.01 | locus YEL003W, strain gim4, hits give low values 1.01 | locus YEL037C, strain rad23, hits give low values 1 | locus YEL061C, strain CIN8 (second series), hits give low values 1.01 | locus YEL061C, strain CIN8, hits give low values 1.01 | locus YER015W, strain faa2, hits give low values 0.974 | locus YER016W, strain bim1, hits give low values 0.991 | locus YER110C, hits give low values 1.03 | locus YER111C, strain swi4, hits give low values 1.01 | locus YER155C, strain BEM2 (second series), hits give low values 0.995 | locus YER155C, strain BEM2, hits give low values 1.02 | locus YER167W, strain BCK2, hits give low values 1.04 | locus YFR010W, strain ubp6, hits give low values 1.01 | locus YGL078C, strain dbp3, hits give low values 1.03 | locus YGL086W, strain mad1, hits give low values 1.03 | locus YGL167C, strain pmr1, hits give low values 0.984 | locus YGL173C, strain kem1, hits give low values 0.993 | locus YGL227W, strain vid30, hits give low values 0.994 | locus YGL240W, strain doc1, hits give low values 0.958 | locus YGL248W, strain PDE1, hits give low values 1.02 | locus YGL253W, strain hxk2, hits give low values 0.999 | locus YGR078C, strain PAC10, hits give low values 1.01 | locus YGR135W, strain pre9, hits give low values 1.01 | locus YGR229C, strain SMI1, hits give low values 1.03 | locus YGR252W, strain gcn5, hits give low values 1.06 | locus YHR013C, strain ard1, hits give low values 0.965 | locus YHR027C, strain rpn1, hits give low values 1.01 | locus YHR030C, strain SLT2, hits give low values 1.02 | locus YHR079C, strain IRE1 (second series), hits give low values 1.02 | locus YHR079C, strain IRE1, hits give low values 0.995 | locus YHR094C, strain hxt1, hits give low values 1.02 | locus YHR129C, strain ARP1, hits give low values 1.02 | locus YHR142W, strain chs7, hits give low values 1.01 | locus YHR200W, strain rpn10, hits give low values 1.01 | locus YIL066C, strain RNR3, hits give low values 1.02 | locus YIL073C, strain SPO22, hits give low values 1.11 | locus YIL125W, strain kgd1, hits give low values 1.02 | locus YIR030C, strain dcg1, hits give low values 1.01 | locus YJL092W, strain hpr5, hits give low values 0.999 | locus YJL095W, strain BCK1 (second series), hits give low values 0.996 | locus YJL095W, strain BCK1, hits give low values 1.01 and 1 | locus YJL115W, strain asf1, hits give low values 0.997 | locus YJL129C, strain trk1, hits give low values 1.02 | locus YJL134W, strain LCB3, hits give low values 1.01 | locus YJL154C, strain vps35, hits give low values 0.999 | locus YJL164C, strain tpk1, hits give low values 0.984 | locus YJL166W, strain qcr8, hits give low values 0.975 | locus YJL168C, strain set2, hits give low values 1.01 | locus YJL187C, strain SWE1 (second series), hits give low values 1.02 | locus YJL187C, strain SWE1, hits give low values 0.988 | locus YJR043C, strain POL32, hits give low values 1.06 | locus YJR066W, strain TOR1, hits give low values 0.975
